Test results published in PubChem BioAssay (NCATS).
Inconclusive results are not listed. The source made the active and inactive calls. The call rests on the fitted dose curve; in most records, active means well fitted cell-killing curve with a large enough effect; inconclusive means small, poorly fitted or top-dose-only effect, or effect the other way; inactive means flat fitted curve, though single readings scatter. Where a SMILES comes first, the peptide text is derived from it.

system: Tov112D; test: Primary qHTS to identify gynecologic anti-cancer compounds using libraries of approved drugs and bioactive compounds (AID 1345084); conditions: Gynecologic cancer cell panel viability, ATPlite luminescence, 48 h; series mostly up to 57.5 µM; activity change, negative = cytotoxicity: at the top concentration; further: nearly all actives have a fitted effect of over 55% in size
Method in brief: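 ATP-based viability (ATPlite), 1,000 cells/well, 16 h pre-incubation, 48 h compound at 37 C, 5% CO2, 15 min RT before read.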
On the % scale 0 is the no-effect control and ±100 the full control effect.

Structure (SMILES) | activity change, negative = cytotoxicity
O=C(O)CC/C=C\C[C@H]1CO[C@@H](c2ccccc2Cl)O[C@H]1c1ccccc1O | 4.37% (inactive)
CC1=CC2=C(C)C(=O)C(C)(O)C(O)C2CO1 (stereo not given) | -3.48% (inactive)
O=C(/C=C/c1ccccc1)OC[C@H]1O[C@@H](OC(=O)c2cc(O)c(O)c(O)c2)[C@H](O)[C@@H](O)[C@@H]1O | 3.53% [at 25.3 µM] (inactive)
CCC/C=C1\OC(=O)C2=C1CCC(O)C2O (stereo not given) | 5.22% (inactive)
C=C(CCO)C(=O)OCC1OCC(OC(=O)C(=C)CCO[C@@H]2O[C@H](CO)[C@@H](O)[C@H](O)[C@H]2O)C(O)C1O (stereo not given in full) | 0.721% [at 25.3 µM] (inactive)
COc1ccc(/C=C/C(N)=O)cc1OC | 0.284% (inactive)
Cc1nnc(-c2sc(NC(=O)[C@H](C(C)C)n3c(=O)[nH]c4ccccc4c3=O)nc2C)o1 | -1.46% (inactive)
CNC(C)C(=O)NC(C(=O)N1CCCC1C(=O)Nc1cccc2ncccc12)C(C)C (stereo not given) | 14.3% (inactive)
C=CC1(C)CC=C2C(CCC3C(C)(C(=O)O)CCCC23C)C1 (stereo not given) | 2.42% (inactive)
O=C(OCc1ccccc1O[C@@H]1O[C@H](CO)[C@@H](O)[C@H](O)[C@H]1O)C1(O)C=CCCC1O (stereo not given in full) | 7.12% [at 25.3 µM] (inactive)
CC/C=C/C(O)C(O)C1=C(C)C(=O)C2(O1)C(=O)NC(OC)(C(=O)c1ccccc1)C2O (stereo not given) | -5.57% [at 25.3 µM] (inactive)
N[C@@H](CCNCc1ccc(Cl)cc1)C(=O)N1CCCCC1 | 2.33% (inactive)
OC[C@@]1(O)CO[C@H](OC[C@H]2O[C@@H](OC(CCCCc3ccc(O)cc3)CCc3ccc(O)cc3)[C@H](O)[C@@H](O)[C@@H]2O)[C@@H]1O (stereo not given in full) | -4.44% [at 25.3 µM] (inactive)
CSCC[C@H](NC(=O)[C@H](CO)NC(=O)[C@H](CCC(=O)O)NC(C)=O)C(=O)N[C@H](C=O)CC(=O)O (Ac-ESMD-aldehyde) | 6.37% [at 11.6 µM] (inactive)
CC(C)(O)C(O)C(=O)OCc1ccc(O[C@@H]2O[C@H](CO)[C@@H](O)[C@H](O)[C@H]2O)cc1 (stereo not given in full) | 9.47% [at 25.3 µM] (inactive)
C=C1C[C@H](O)[C@@H](O)[C@@]2(C)C1[C@@H](O)[C@H]1OC(=O)C3[C@@H](C)[C@@H](O)[C@H](O)C2[C@]31C (stereo not given in full) | 3.84% [at 38.5 µM] (inactive)
OCC1=C[C@@H](O)[C@@H]2C=CO[C@@H](O[C@@H]3O[C@H](CO)[C@@H](O)[C@H](O)[C@H]3O)[C@H]12 | 2.7% [at 38.5 µM] (inactive)
Cc1cc(C)c2nc(-c3ccccn3)cc(C(=O)Nc3ccc(S(=O)(=O)Nc4onc(C)c4C)cc3)c2c1 | 11.6% (inactive)
COc1cc(/C=C/C(=O)OC[C@H]2O[C@@H](OC3OC=C(C(=O)O)C4C(O)CC(C)(O)C34)[C@H](O)[C@@H](O)[C@@H]2O)cc(OC)c1O (stereo not given in full) | 7.17% [at 25.3 µM] (inactive)
CC1(C)CC[C@]2(C(=O)O)[C@H](O)C[C@]3(C)C(=CCC4[C@@]5(C)CC[C@H](O[C@@H]6OC[C@@H](O)[C@H](O)[C@H]6O)[C@@](C)(C(=O)O)C5CC[C@]43C)[C@@H]2C1 (stereo not given in full) | 5.97% [at 25.3 µM] (inactive)
COC(=O)CCC1(C)C(C(C)(C)O)C(O)CC2(C)Oc3c(C)c4c(c(OC)c3CC21)C(=O)OC4 (stereo not given) | -3.03% [at 25.3 µM] (inactive)
C=CC(C)(C)C12Nc3c(ccc4c3OC(C)(C)C=C4)C1(O)CC1C(=O)N3CCCC3C(=O)N12 (stereo not given) | -0.402% [at 25.3 µM] (inactive)
CCc1cccc2c3c([nH]c12)[C@@](CC)(CC(=O)O)OCC3 | -0.203% (inactive)
CN(C)CC(c1ccc(O)cc1)C1(O)CCCCC1 (stereo not given) | 5.58% (inactive)
OC[C@@]1(O)CO[C@@H](OC[C@H]2O[C@@H](Oc3ccccc3)[C@H](O)[C@@H](O)[C@@H]2O)[C@@H]1O | 0.942% [at 38.5 µM] (inactive)
O=C(OC[C@H]1O[C@@H](Oc2ccccc2CO)[C@H](O)[C@@H](O)[C@@H]1O)c1ccccc1 | 8.49% [at 38.5 µM] (inactive)
C[C@@H]1O[C@@H](O[C@@H]2\C=C/C=C\C=C/C=C\C[C@H](C)OC(=O)/C=C\[C@H]3O[C@@H]3C[C@H](O)C[C@]3(O)C[C@@H](O)[C@@H](C(=O)O)[C@H](C2)O3)[C@H](O)[C@H](N)[C@@H]1O | -0.629% [at 38.5 µM] (inactive)
C=C1[C@H](OC(C)=O)[C@H]2[C@@H](OC(=O)c3ccccc3)[C@@H](C)C[C@]2(O)[C@@H](OC(C)=O)[C@H](C)/C=C/C(C)(C)C(=O)[C@H](OC(C)=O)[C@H]1OC(C)=O | 10.4% [at 25.3 µM] (inactive)
COc1ccc(/C=C/C(=O)O[C@@H]2[C@@H](O[C@@H]3O[C@H](CO)[C@@H](O)[C@H](O)[C@H]3O)[C@@H](O)[C@H](O[C@H]3C4C=CO[C@@H](O[C@@H]5O[C@H](CO)[C@@H](O)[C@H](O)[C@H]5O)C4[C@@]4(CO)O[C@@H]34)O[C@H]2C)cc1 (stereo not given in full) | 0.569% [at 11.6 µM] (inactive)
C[C@@H]1C(=O)O[C@H]2[C@H]1CC[C@@]1(C)C(=O)C=C[C@@](C)(O)[C@H]21 | 5.7% (inactive)
